According to PubChem BioAssay (NCI):
Compounds without any hit were thinned out: in the full panel of roughly 83,000, 20% have a hit.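 Percent growth is the endpoint: 0 to 100 indicates growth inhibition (40 means 60% inhibition), 0 means no net growth, and negative values indicate cell death.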 A number with no mark means an inactive call. Activity calls are given as the source filed them. Rule for the calls: active = growth percent below 10; inactive = the rest.

Tested on: COLO 205 colon
Test: NCI-60 one-dose screen, 48 h (100 = growth as untreated, 0 = no growth, -100 = all killed)
Settings: 10 µM unless noted

Structure (SMILES)	growth
COc1ccc(CCN2C(=O)CCSC2=S)cc1OC	114%
CCOC(=O)c1sc(-c2ccc(OS(=O)(=O)c3ccccc3[N+](=O)[O-])c(C=O)c2)nc1C	117%
Cc1cccc(NC(=O)c2sc3nc4c(cc3c2N)CCCC4)c1C	-38% (active)
COc1cc(C(=O)NN=C2c3ccccc3-c3ccccc32)cc(OC)c1OC	2.88% (active)
Nc1ccc(-n2c(=O)oc3ccc(Cl)cc3c2=O)c(Cl)c1	-27.4% (active)
O=C(Nc1ccc(-c2nc3cc4ccccc4cc3[nH]2)cc1)c1cccc(Br)c1	34.6%
CCOC(=O)CSc1c(-c2ccccc2)c2cc(Cl)ccc2[nH]c1=O	110%
O=C(Nc1ncc(Cc2cccc(C(F)(F)F)c2)s1)C1COc2ccccc2O1 (stereo not given)	104%
COc1ccc(-n2c(C(O)c3ccccc3)nn(CN3CCOCC3)c2=S)cc1 (stereo not given)	112%
Fc1ccc(Oc2ccc(Nc3ncnc4onc(-c5ccccc5)c34)cc2)cc1	122%
Nc1nc(Nc2cccc(F)c2)nc2ccccc12	-54.1% (active)
O=C(Nc1ccc(Br)cc1F)c1cc(F)ccc1O	16.2%
Nc1ccc(C2c3ccccc3Oc3ccccc32)cc1	105%
COc1ccc(/C=C/C(=O)c2ccc3cc(OC)c(OC)cc3c2)cc1OC	25.9%
CN(C)c1ccc(N=Cc2ccc(N3CCOCC3)cc2)cc1	3.73% (active)
CCC(C)(C)C(=O)O[C@H]1C[C@@H](C)C=C2C=C[C@H](C)[C@H](CC[C@@H]3CC=CC(=O)O3)[C@H]21	72.7%
COC(=O)[C@H]1CCCN1C(=O)[C@H]1CCCN1C(=O)[C@H](Cc1c[nH]c2ccccc12)NC(=S)Nc1cc(C(F)(F)F)cc(C(F)(F)F)c1	-34.8% (active)
NCCOc1ncccc1/C=C1\c2ccccc2-c2ccc([N+](=O)[O-])cc21	-50.5% (active)
CC(C)C[C@H](C(=O)N[C@H](C(N)=O)C(C)C)N1CC=CCN(OCc2ccccc2)S1(=O)=O	105% [2.5 µM]
COc1ccc(N)c(-c2cc3c(c4c2[nH]c2ccc(OC)cc24)CCCC3)c1	102%
COc1ccc(-c2nc(-c3ccccn3)c(-c3ccccn3)n2CC(C)C)cc1OC1CCCC1	12.1%

Tested on: DU-145 prostate
Test: as above
Settings: 10 µM unless noted

Structure (SMILES)	growth
O=C1NC(=O)C(=Cc2cn(Cc3cn(Cc4ccc(Cl)cc4Cl)nn3)c3ccccc23)C(=O)N1	98.9%
CN1CCN(Cc2ccc(C(=O)Nc3cncc(C#Cc4cnc(N)c5ccccc45)c3)cc2C(F)(F)F)CC1	-87.2% (active)
COc1ccc(C2C3=C(COC3=O)N(CCO)c3cc4c(cc32)OCCO4)cc1 (stereo not given)	106%
O=C(Nc1ccc(I)cc1F)c1cc(Cl)ccc1O	13.8%
NCCOc1ccccc1/C=C1\c2ccccc2-c2ccc([N+](=O)[O-])cc21	-42.3% (active)
O=c1oc2ccc(I)cc2c(=O)n1-c1ccc(Cl)cc1F	19.5%
COc1cc(/C=C2\CN(C)C/C(=C\c3cc(CN4CCOCC4)c(O)c(OC)c3)C2=O)cc(CN2CCOCC2)c1O	28.5%
CCOC(=O)c1sc(-c2ccc(OS(=O)(=O)C[C@]34CCC(CC3=O)C4(C)C)c(C=O)c2)nc1C	21.3%
COc1ccc(/C=C2/SC(=O)N(CC(=O)N3CCN(c4cc5c(cc4F)c(=O)c(C(=O)O)cn5C4CC4)CC3)C2=O)cc1	115%
COc1ccc(C)c2sc(N(Cc3cccnc3)C(=O)c3ccc(C#N)cc3)nc12	17.3%
NC(=O)CSc1nc(-c2ccc(F)cc2)cc(-c2ccco2)n1	111%
CC(=O)c1ccc(Nc2nc(NCCO)nc(Nc3ccc(Cl)cc3)n2)cc1	94.8%
O=c1c2cc(F)cc(Cl)c2sc2c(Cl)nc3ccccc3c12	109%
O=Cc1cc2ccccc2nc1Nc1nccs1	80.3%
CC1=NCC2NC(=O)NC(C)=C12 (stereo not given)	104%
COc1ccc(CCN2C(=O)CCSC2=S)cc1OC	67.6%
CCOC(=O)c1sc(-c2ccc(OS(=O)(=O)c3ccccc3[N+](=O)[O-])c(C=O)c2)nc1C	78.1%
Cc1cccc(NC(=O)c2sc3nc4c(cc3c2N)CCCC4)c1C	19.6%
COc1cc(C(=O)NN=C2c3ccccc3-c3ccccc32)cc(OC)c1OC	49.7%
Nc1ccc(-n2c(=O)oc3ccc(Cl)cc3c2=O)c(Cl)c1	9.79% (active)

Structure (SMILES)	growth
O=C(Nc1ccc(-c2nc3cc4ccccc4cc3[nH]2)cc1)c1cccc(Br)c1	46.4%
CCOC(=O)CSc1c(-c2ccccc2)c2cc(Cl)ccc2[nH]c1=O	103%
O=C(NCc1ccco1)C1CN(c2ccc(Cl)cc2)N(c2ccc(Cl)cc2)C1=O (stereo not given)	70.1%
O=C(Nc1ncc(Cc2cccc(C(F)(F)F)c2)s1)C1COc2ccccc2O1 (stereo not given)	105%
COc1ccc(-n2c(C(O)c3ccccc3)nn(CN3CCOCC3)c2=S)cc1 (stereo not given)	109%
Fc1ccc(Oc2ccc(Nc3ncnc4onc(-c5ccccc5)c34)cc2)cc1	95.2%
Cc1ccc(N=NC2C(=O)N(c3ccc(Cl)cc3)N(c3ccc(Cl)cc3)C2=O)cc1	107%
Nc1nc(Nc2cccc(F)c2)nc2ccccc12	67.9%
O=C(Nc1ccc(Br)cc1F)c1cc(F)ccc1O	15.4%
Nc1ccc(C2c3ccccc3Oc3ccccc32)cc1	106%
COc1ccc(/C=C/C(=O)c2ccc3cc(OC)c(OC)cc3c2)cc1OC	46.7%
CN(C)c1ccc(N=Cc2ccc(N3CCOCC3)cc2)cc1	99.6%
CC(=O)c1ccc(NC(=O)Nc2ccc(S(=O)(=O)Nc3ccc(Cl)nn3)cc2)cc1	110%
CCC(C)(C)C(=O)O[C@H]1C[C@@H](C)C=C2C=C[C@H](C)[C@H](CC[C@@H]3CC=CC(=O)O3)[C@H]21	82.7%
COC(=O)[C@H]1CCCN1C(=O)[C@H]1CCCN1C(=O)[C@H](Cc1c[nH]c2ccccc12)NC(=S)Nc1cc(C(F)(F)F)cc(C(F)(F)F)c1	64.6%
NCCOc1ncccc1/C=C1\c2ccccc2-c2ccc([N+](=O)[O-])cc21	-34.4% (active)
CC(C)C[C@H](C(=O)N[C@H](C(N)=O)C(C)C)N1CC=CCN(OCc2ccccc2)S1(=O)=O	131% [2.5 µM]
COc1ccc(N)c(-c2cc3c(c4c2[nH]c2ccc(OC)cc24)CCCC3)c1	83.7%
COc1ccc(-c2nc(-c3ccccn3)c(-c3ccccn3)n2CC(C)C)cc1OC1CCCC1	28.7%
